Screening results (PubChem BioAssay)
Sampled rows, rich in hits. Any-hit rate of the full collection: about 4.1%.
LEDGF integ inh: blocks HIV-1 LEDGF/p75-dependent DNA integration; TR-FRET IN-LEDGF/p75 DNA integration, Eu/Cy5; 0.64% of 370,000 active; inhibition, % at 3.7 µM;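 active = inhibition above the screen-wide mean plus 3 SD, cut at about 13% in these data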;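 also: signal is the Cy5 over europium emission ratio at 671 and 618 nm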
UHRF1 binding: UHRF1 methyl-DNA binding inhibition | Q96T88 | UHRF1 binding to methylated oligo, TR-FRET | inhibition, % at 4.4 µM | 0.75% of 370,000 active; in the data active = inhibition above about 21%;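 also: UHRF1 SRA domain binding a hemimethylated CpG hairpin DNA probe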
rCAG RNA binder: binds r(CAG) RNA repeats; inhibition, % at 3 µM; 1.3% of 370,000 active; r(CAG) RNA repeat, TO-PRO-1 dye displacement fluorescence; AID 651821;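 active = inhibition above the plate cutoff, the mean of all test compounds on that plate plus 3 SD, cut at about 35% in these data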;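 also: higher means more dye released from RNA so lower well fluorescence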
PRMT1 FP inh: blocks human protein arginine methyltransferase 1; Q99873; recombinant PRMT1, activity-based probe fluorescence polarization; inhibition, % at 2.79 µM; 1.3% of 370,000 active;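 active = inhibition above about 21% made by adding two undisclosed values, limit read from the data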
Target sequence (Q99873 whole entry, looked up): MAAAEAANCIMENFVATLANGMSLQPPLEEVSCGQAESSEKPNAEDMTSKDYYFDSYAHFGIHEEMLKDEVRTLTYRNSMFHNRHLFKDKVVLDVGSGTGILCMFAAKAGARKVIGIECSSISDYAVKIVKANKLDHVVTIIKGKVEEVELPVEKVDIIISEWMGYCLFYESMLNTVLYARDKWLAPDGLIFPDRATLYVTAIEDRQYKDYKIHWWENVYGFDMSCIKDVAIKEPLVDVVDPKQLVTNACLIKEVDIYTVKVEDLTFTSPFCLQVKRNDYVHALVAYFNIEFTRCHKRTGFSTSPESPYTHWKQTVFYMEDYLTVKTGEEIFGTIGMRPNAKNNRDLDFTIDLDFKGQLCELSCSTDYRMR
ABHD5-PLIN5 inh: ABHD5-PLIN5 protein interaction inhibition. Q00G26+Q8WTS1. Split G. princeps luciferase complementation, luminescence, 4 h. inhibition, % at 4 µM. 0.78% of 360,000 active;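 active = inhibition above the mean inhibition across every tested compound plus 3 SD, cut at about 22% in these data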
MBD2 inh: inhibitors of human MBD2 binding to methylated oligonucleotide; 0.31% of 370,000 active; TR-FRET; AID 686964; inhibition, % at 4.4 µM; Q9UBB5; in the data active = inhibition above about 13%
ABHD5 PLIN5 conf: ABHD5-PLIN5 interaction inhibition, confirmed | shares compounds with ABHD5-PLIN5 inh | biochemical ABHD5-PLIN5 interaction, luminescence | inhibition, % at 4 µM | 67% of 2,200 active; in the data active = inhibition above about 23%
HNF4 counter: active in HNF4 split-luciferase counter-screen for ABHD5-PLIN5 inhibitors. 77% of 2,200 active. AID 651674. shares compounds with ABHD5-PLIN5 inh. HNF4 dimerization, luminescence, biochemical. inhibition, % at 4 µM;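 active = mean inhibition across replicate wells exceeding the computed hit threshold, cut at about 13% in these data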;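 also: light from luciferase halves that rejoin when HNF4 fusion proteins dimerize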
rCAG binder conf: r(CAG) RNA repeat binding, confirmation; shares compounds with rCAG RNA binder; TO-PRO-1 dye displacement fluorescence; inhibition, % at 3 µM; 70% of 4,300 active;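 active = inhibition above a per-plate cutoff, the mean inhibition of sample wells plus 3 SD, cut at about 35% in these data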;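 also: loss of TO-PRO-1 fluorescence as compound displaces dye from 1x1 AA loop RNA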
dCAG dye counter: disrupts DNA CAG TO-PRO-1 complex, flagging rCAG hits | shares compounds with rCAG RNA binder | 94% of 4,300 active | AID 652068 | inhibition, % at 3 µM | d(CAG) DNA oligo TO-PRO-1 dye displacement, fluorescence;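 active = inhibition above its plate's cutoff, the mean test-well inhibition plus 3 SD, cut at about 4.8% in these data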;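 also: hits displace the dye from DNA and so lower well fluorescence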
PRMT1 inh conf: confirmation of human PRMT1 inhibitors; recombinant His-PRMT1, activity-based probe fluorescence polarization; AID 687036; 42% of 3,300 active; shares compounds with PRMT1 FP inh; inhibition, % at 2.79 µM;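 active = mean inhibition across replicates above the hit cutoff derived for the earlier primary screen, cut at about 22% in these data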
Large screens that a line does not name were inactive (follow-up assays come after a bar, where shown).

COc1ccc(NS(=O)(=O)c2ccc(-n3nnc4ccccc43)c([N+](=O)[O-])c2)cc1	none
O=C(O)CCCN1C(=O)/C(=C/c2cn(-c3ccccc3)nc2-c2cccs2)SC1=S	rCAG RNA binder 63.8, ABHD5-PLIN5 inh 36.6 | ABHD5 PLIN5 conf inactive | HNF4 counter inactive | rCAG binder conf 81.8 | dCAG dye counter 44.3
COc1ccc(C2CC(=O)N3CN(Cc4ccco4)CSC3=C2C#N)cc1 (configuration not stated)	none
CC(C)(C)c1cc(C(=O)CCN2CCOCC2)cc(C(C)(C)C)c1O	PRMT1 FP inh 35.9, ABHD5-PLIN5 inh 32.2 | ABHD5 PLIN5 conf inactive | HNF4 counter 32.0 | PRMT1 inh conf inactive
CCOc1cc(/C=C2\C(=O)N(Cc3ccc(C)cc3)C(C)=C2C(=O)OC)ccc1O	PRMT1 FP inh 41.1, ABHD5-PLIN5 inh 23.1 | ABHD5 PLIN5 conf 50.1 | HNF4 counter 39.5 | PRMT1 inh conf inactive
CC(C)(C)NC(=O)C(c1ccnc2ccccc12)n1c(=O)c(-c2ccco2)nc2ccccc21 (configuration not stated)	rCAG RNA binder 36.2, ABHD5-PLIN5 inh 57.5 | ABHD5 PLIN5 conf 41.6 | HNF4 counter inactive | rCAG binder conf inactive | dCAG dye counter 14.8
O=C(/C=C/c1ccc(-c2ccccc2[N+](=O)[O-])o1)c1ccc(F)cc1	PRMT1 FP inh 33, ABHD5-PLIN5 inh 29 | ABHD5 PLIN5 conf 43 | HNF4 counter 33 | PRMT1 inh conf inactive
Cc1ccc(S(=O)(=O)Nc2nc3ccccc3nc2NCc2ccco2)cc1C	rCAG RNA binder 47.0, ABHD5-PLIN5 inh 27.7 | ABHD5 PLIN5 conf inactive | HNF4 counter 26.9 | rCAG binder conf 52.7 | dCAG dye counter 19.5
CNS(=O)(=O)c1cccc(C(=O)OCC(=O)N2CCN(C(=O)c3ccco3)CC2)c1	none
CCOc1ccc(S(=O)(=O)N(C(=O)c2ccco2)c2cc3sc(=O)oc3c3ccccc23)cc1	rCAG RNA binder 78.0, PRMT1 FP inh 93.1, ABHD5-PLIN5 inh 35.1 | ABHD5 PLIN5 conf inactive | HNF4 counter 34.0 | rCAG binder conf 47.9 | dCAG dye counter 25.8
O=C(/C=C/c1ccc(O)c(O)c1)c1ccc(S(=O)(=O)N2CCCCCC2)cc1	rCAG RNA binder 46.3, ABHD5-PLIN5 inh 32.0 | ABHD5 PLIN5 conf 69.6 | HNF4 counter 67.5 | rCAG binder conf 48.0 | dCAG dye counter 26.0
Cc1cc(C)cc(N2C(=O)CC(c3ccccc3)CC2=O)c1	none
COc1cc2[nH]c(=S)nc(NC3CCCCCC3)c2cc1OC	none
Cc1cc(C)c2c(=O)n(CC(=O)NC3CCCC3)sc2n1	PRMT1 FP inh 83, ABHD5-PLIN5 inh 27 | ABHD5 PLIN5 conf 33 | HNF4 counter 107 | PRMT1 inh conf 89
COc1ccc(CNS(=O)(=O)/C=C/c2ccccc2CNC(=O)OC(C)(C)C)cc1	none (no result: ABHD5-PLIN5 inh)
O=C(Nc1ccccc1)c1nnsc1S(=O)c1ccc(Cl)cc1 (configuration not stated)	PRMT1 FP inh 81.3, ABHD5-PLIN5 inh 33.8 | ABHD5 PLIN5 conf 90.0 | HNF4 counter 106.2 | PRMT1 inh conf 87.8
Cc1cc(O)c(Sc2ncn[nH]2)cc1NS(=O)(=O)c1ccc(Cl)cc1	none
CCC(C#Cc1ccccc1)NCc1ccc(OC)cc1OC (configuration not stated)	none (no result: rCAG RNA binder, ABHD5-PLIN5 inh)
O=S(=O)(NC1=NCCCCC1)c1ccc2sc(NS(=O)(=O)c3ccc4ccccc4c3)nc2c1	rCAG RNA binder 56, PRMT1 FP inh 44, ABHD5-PLIN5 inh 47 | ABHD5 PLIN5 conf inactive | HNF4 counter inactive | rCAG binder conf 63 | dCAG dye counter 28 | PRMT1 inh conf 27
CCN(CC)c1ccc(/C=N/NC(=O)Nc2ccccc2)cc1	none
CCOC(=O)CC(S(=O)(=O)c1ccccc1)S(=O)(=O)c1ccccc1	PRMT1 FP inh 78.9, ABHD5-PLIN5 inh 51.8 | ABHD5 PLIN5 conf 38.3 | HNF4 counter 88.5 | PRMT1 inh conf 58.0
C=CCOC(=O)/C=C/C(=O)NC(N)=O	PRMT1 FP inh 76.5, ABHD5-PLIN5 inh 35.4 | ABHD5 PLIN5 conf 56.8 | HNF4 counter 54.9 | PRMT1 inh conf 69.2
COc1cc(OC)cc(C(=O)NCCN2C(=O)C3C4C=CC(C4)C3C2=O)c1 (configuration not stated)	none (no result: ABHD5-PLIN5 inh)
Cc1ccc(/C=C/C(=O)N2CCN(S(=O)(=O)c3ccc(C)c(C)c3)CC2)o1	PRMT1 FP inh 37.3, ABHD5-PLIN5 inh 43.5 | ABHD5 PLIN5 conf 42.8 | HNF4 counter 61.7 | PRMT1 inh conf 52.0
COC(=O)C[C@H]1CC[C@H]2[C@H](COc3ccc(NC(=O)c4ccccc4F)cc3C(=O)N2C)O1	none (no result: ABHD5-PLIN5 inh)
Cc1ccc(-c2nc(NCCCO)c3ccccc3n2)cc1	none
Cc1c(CC(=O)O)c(=O)oc2c(C)c(OCc3nn[nH]n3)ccc12	none
CCc1ccc(/C=C/C(=O)c2cc(Br)ccc(=O)c2O)cc1	rCAG RNA binder 45.6, PRMT1 FP inh 31.5, ABHD5-PLIN5 inh 30.3 | ABHD5 PLIN5 conf 61.4 | HNF4 counter 46.3 | rCAG binder conf 54.5 | dCAG dye counter 25.4 | PRMT1 inh conf inactive
CCC(=O)Nc1ccc(C(=O)Cn2ncc(Cl)c(Cl)c2=O)cc1	none
CCC(C)Oc1ccc(/C=C/c2[nH]c(=O)[nH]c(=O)c2[N+](=O)[O-])cc1OC (configuration not stated)	rCAG RNA binder 35.5, ABHD5-PLIN5 inh 34.7 | ABHD5 PLIN5 conf 76.6 | HNF4 counter 71.8 | rCAG binder conf inactive | dCAG dye counter 4.9
CCn1c(C)c(CS(=O)(=O)c2ccccc2)[nH]c1=O	PRMT1 FP inh 69, ABHD5-PLIN5 inh 34 | ABHD5 PLIN5 conf 57 | HNF4 counter 77 | PRMT1 inh conf 73
COc1ccc(C(C(=O)Nc2c(C)cccc2C)n2c(=O)c(-c3ccco3)nc3ccccc32)cc1 (configuration not stated)	rCAG RNA binder 38.0, ABHD5-PLIN5 inh 80.6 | ABHD5 PLIN5 conf 98.1 | HNF4 counter 47.9 | rCAG binder conf inactive | dCAG dye counter 10.4
CC1(C)CC(=O)C(CS(=O)(=O)c2ccccc2)=C(O)C1	PRMT1 FP inh 27.2, ABHD5-PLIN5 inh 43.9 | ABHD5 PLIN5 conf 50.2 | HNF4 counter 92.2 | PRMT1 inh conf 22.2
